Experimental data from PubChem BioAssay (NCATS).
Records with an inconclusive call do not appear. Where a call stands in place of a potency, no number is given. A number with no mark means an inactive call. Active and inactive are the calls of the source. Calls come from the whole dose curve; as a rule, active = well fitted cell-killing curve with a large enough effect; inconclusive = small, poorly fitted or top-dose-only effect, or effect the other way; inactive = flat fitted curve, though single readings scatter. Where a SMILES comes first, the peptide text is derived from it. [ ]: non-standard residue; d: D form. dPhe(4-Cl) = N[C@H](Cc1ccc(Cl)cc1)C(=O)O; d2Nal = N[C@H](Cc1ccc2ccccc2c1)C(=O)O; dCit = NC(=O)NCCC[C@@H](N)C(=O)O; d3Pal = N[C@H](Cc1cccnc1)C(=O)O

Assays:
Experiment in all cases: Primary qHTS to identify gynecologic anti-cancer compounds using libraries of approved drugs and bioactive compounds (AID 1345084); note: nearly all actives have a fitted effect of over 55% in size
Conditions in all cases: Gynecologic cancer cell panel viability, ATPlite luminescence, 48 h; series mostly up to 57.5 µM
JEG-3 = test system: JEG-3
Method in brief: (§1)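 Cell viability after 48 h drug treatment, ATPlite luminescence readout; five doses.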

OV90 = test system: OV90
Method in brief: as §1

PA-1 = test system: PA-1
Method in brief: as §1

Tov-21-G = test system: Tov-21-G
Method in brief: as §1

Tov112D = test system: Tov112D
Method in brief: as §1
Potency is the fitted concentration of half-maximal effect.

Structure (SMILES) | Potency (JEG-3) | Potency (OV90) | Potency (PA-1) | Potency (Tov-21-G) | Potency (Tov112D)
Cc1nc(C)c(-c2ccc(C3CCC(CC(=O)O)CC3)cc2)nc1C(N)=O (stereo not given) | inactive | inactive | inactive | inactive | inactive
C/C=C/C1=CC2=C(CO1)C(=O)C(C)(O)C(OC(=O)c1c(C)cc(OC)cc1O)C2 (stereo not given) | inactive | inactive | inactive | inactive | inactive
CCN(Cc1cccnc1)C(=O)CN(c1ccc(OC)nc1)S(=O)(=O)c1ccccc1C | inactive | inactive | inactive | inactive | inactive
COc1ccc(CCC(=O)c2c(O)cc(O)cc2O[C@@H]2O[C@H](CO)[C@@H](O)[C@H](O)[C@H]2O)cc1 | inactive | inactive | inactive | inactive | inactive
O=C(c1ccc2nccnc2c1)N1CCCCC1 | inactive | inactive | inactive | inactive | inactive
C[C@@H]1O[C@@H](O[C@H]2[C@@H]3C=CO[C@@H](O[C@@H]4O[C@H](CO)[C@@H](O)[C@H](O)[C@H]4O)[C@@H]3[C@@]3(CO)O[C@@H]23)[C@H](OC(=O)/C=C/c2ccccc2)[C@H](O)[C@H]1O | inactive | inactive | inactive | inactive | inactive
CS(=O)(=O)c1ccc([C@H](CC2CCCC2)C(=O)Nc2nccs2)cc1 | inactive | inactive | inactive | inactive | inactive
CC(=O)N[C@H](Cc1ccc2ccccc2c1)C(=O)N[C@H](Cc1ccc(Cl)cc1)C(=O)N[C@H](Cc1cccnc1)C(=O)N[C@@H](CO)C(=O)N[C@@H](Cc1ccc(O)cc1)C(=O)N[C@H](CCCNC(N)=O)C(=O)N[C@@H](CC(C)C)C(=O)N[C@@H](CCCN=C(N)N)C(=O)N1CCC[C@H]1C(=O)N[C@H](C)C(N)=O (Ac-[d2Nal][dPhe(4-Cl)][d3Pal]SY[dCit]LRP[dA]-NH2) | inactive | inactive | inactive | inactive | inactive
Cc1cccc(C)c1-n1c(=O)c2cnc(Nc3ccc(N4CCN(C)CC4)cc3)nc2n2c3ccccc3nc12 | 12.6 µM (active) | 12.6 µM (active) | 7.94 µM (active) | 0.398 µM (active) | 8.91 µM (active)
CC(C)(C(=O)NCC(F)(F)C(F)(F)F)C(=O)NC1C(=O)Nc2ccccc2-c2ccccc21 (stereo not given) | inactive | inactive | inactive | inactive | inactive
C=C[C@@](C)(O)CC/C=C(\C)C(=O)O[C@@H]1[C@@H]2O[C@]2(C)[C@H]2[C@H](O[C@@H]3O[C@H](CO)[C@@H](O)[C@H](O)[C@H]3O)OC=C[C@@]12O | inactive | inactive | inactive | inactive | inactive
CC1CCC2C(C)(C)[C@@H](O)CC[C@]2(C)C12Cc1c(O)cc3c(c1O2)CN(C(CCC(=O)O)C(=O)O)C3=O (stereo not given in full) | inactive | inactive | inactive | inactive | inactive
CC/C=C/CC1=C(CCCCC(CCC(=O)O)OC(C)=O)CCC1=O (stereo not given) | inactive | inactive | inactive | inactive | inactive
CCOc1ccc(NC(=S)N2CCC(C(O)(c3ccccc3)c3ccccc3)CC2)cc1 | inactive | inactive | inactive | inactive | inactive
COC(=O)C1=C2Nc3ccccc3C23CCN2CCCC(C(C)O)(C1)C23 (stereo not given) | inactive | inactive | inactive | inactive | inactive
OCC(CO[C@@H]1O[C@H](CO)[C@@H](O)[C@H](O)[C@H]1O)c1ccc2c(c1)OCO2 (stereo not given in full) | inactive | inactive | inactive | inactive | inactive
